The supplement of paper PMC12645437, “Orthogonal IMiD-Degron Pairs Induce Selective Protein Degradation in Cells” (ACS Chemical Biology, 2025)
The full ranking holds about 8,300 sequences; the median of “log2 fold change of degron read counts, EGFP-low vs EGFP+ sorted cells (limma voom), compound-induced degradation” is about -1.1, and the highest 2% start at about 3.2. The list comes from a sample in which the highest values are over-represented; it also holds similar and randomly drawn sequences.

Target: T1, CRBN, Q96SW2
T1 chain: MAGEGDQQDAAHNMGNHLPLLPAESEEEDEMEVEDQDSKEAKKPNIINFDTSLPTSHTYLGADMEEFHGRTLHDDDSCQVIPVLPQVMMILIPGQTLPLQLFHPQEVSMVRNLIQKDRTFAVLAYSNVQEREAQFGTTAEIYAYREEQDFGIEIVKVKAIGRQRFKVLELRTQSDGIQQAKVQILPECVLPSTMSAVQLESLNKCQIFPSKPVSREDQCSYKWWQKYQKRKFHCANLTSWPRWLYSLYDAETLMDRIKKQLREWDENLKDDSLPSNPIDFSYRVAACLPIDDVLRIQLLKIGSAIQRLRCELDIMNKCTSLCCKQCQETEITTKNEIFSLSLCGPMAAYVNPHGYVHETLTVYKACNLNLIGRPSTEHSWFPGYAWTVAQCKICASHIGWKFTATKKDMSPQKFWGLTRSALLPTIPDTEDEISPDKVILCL
Experiment: log2 fold change of degron read counts, EGFP-low vs EGFP+ sorted cells (limma voom), compound-induced degradation; higher = more compound-induced degradation of the degron-EGFP fusion; degrons are variants of IKZF1/3 zinc finger 2; compound dose not given here
Settings: Jurkat, 18 h

[1] = compound: compound 19 (5-tert-butyl-thalidomide)
[2] = compound: compound 22 (5-morpholino-thalidomide)
[3] = compound: compound 33 (diphenyl IMiD analogue)
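Also: pooled lentiviral library of zinc finger degron-EGFP fusions in mCherry-positive Jurkat cells, FACS-sorted after compound exposure, with degron abundance counted by next-generation sequencing.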

For FVCDQCGAFFTQKGNLLRHIKL [46F_47V_49D_50Q_52G_53A_54F_55F_67L_, Q9UKT9], the “log2 fold change of degron read counts” value [1] was -2.6, the “log2 fold change of degron read counts” value [2] was -2.32 and the “log2 fold change of degron read counts” value [3] was -2.12. The “log2 fold change of degron read counts” value (compound: thalidomide) was -2.19.

In the case of FFCSVCGHPFTQKGNLLRHIKL [46F_47F_49S_50V_52G_53H_54P_55F_67L_, Q9UKT9], the “log2 fold change of degron read counts” value [1] is reported as -0.493, the “log2 fold change of degron read counts” value [2] is reported as -1.26 and the “log2 fold change of degron read counts” value [3] is reported as -1.56. For the same sequence, the “log2 fold change of degron read counts” value (compound: thalidomide) was -1.25.

For FDCPVCGAHFTQKGNLLRHIKL [46F_47D_49P_50V_52G_53A_54H_55F_67L_, Q9UKT9], the “log2 fold change of degron read counts” value [1] was 2.9, the “log2 fold change of degron read counts” value [2] was 1.04 and the “log2 fold change of degron read counts” value [3] was 0.819. For the same sequence, the “log2 fold change of degron read counts” value (compound: thalidomide) was 1.19.

With FWCPVCGAHFTQKGNLLRHIKL [46F_47W_49P_50V_52G_53A_54H_55F_67L_, Q9UKT9] the “log2 fold change of degron read counts” value [1] was 2.57, the “log2 fold change of degron read counts” value [2] was 3.79 and the “log2 fold change of degron read counts” value [3] was 1.99. For the same sequence, the “log2 fold change of degron read counts” value (compound: thalidomide) was 0.84.

With FMCPVCGAHFTQKGNLLRHIKL [46F_47M_49P_50V_52G_53A_54H_55F_67L_, Q9UKT9] the “log2 fold change of degron read counts” value [1] was -0.687, the “log2 fold change of degron read counts” value [2] was 0.177 and the “log2 fold change of degron read counts” value [3] was 2.13. For the same sequence, the “log2 fold change of degron read counts” value (compound: thalidomide) was 0.77.

FYCPVCGAHFTQKGNLLRHIKL [46F_47Y_49P_50V_52G_53A_54H_55F_67L_, Q9UKT9] was tested, and the “log2 fold change of degron read counts” value [1] was 2.89, the “log2 fold change of degron read counts” value [2] was 3.48 and the “log2 fold change of degron read counts” value [3] was 2.31. For the same sequence, the “log2 fold change of degron read counts” value (compound: thalidomide) was 0.928.

For FVCPVCGAHFTQKGNLLRHIKL [46F_47V_49P_50V_52G_53A_54H_55F_67L_, Q9UKT9], the “log2 fold change of degron read counts” value [1] was -0.62, the “log2 fold change of degron read counts” value [2] was 1.87 and the “log2 fold change of degron read counts” value [3] was 1.15. For the same sequence, the “log2 fold change of degron read counts” value (compound: thalidomide) was 2.07.

FACPVCGAHFTQKGNLLRHIKL [46F_47A_49P_50V_52G_53A_54H_55F_67L_, Q9UKT9] was tested, and the “log2 fold change of degron read counts” value [1] was 2.93, the “log2 fold change of degron read counts” value [2] was 1.05 and the “log2 fold change of degron read counts” value [3] was 0.871. The “log2 fold change of degron read counts” value (compound: thalidomide) was 0.221.

FGCPVCGAHFTQKGNLLRHIKL [46F_47G_49P_50V_52G_53A_54H_55F_67L_, Q9UKT9] was tested, and the “log2 fold change of degron read counts” value [1] was 2.85, the “log2 fold change of degron read counts” value [2] was 0.903 and the “log2 fold change of degron read counts” value [3] was 1.38. The “log2 fold change of degron read counts” value (compound: thalidomide) was 0.174.

For FQCPVCGAHFTQKGNLLRHIKL [46F_47Q_49P_50V_52G_53A_54H_55F_67L_, Q9UKT9], the “log2 fold change of degron read counts” value [1] was -0.252, the “log2 fold change of degron read counts” value [2] was 1.64 and the “log2 fold change of degron read counts” value [3] was 1.32. The “log2 fold change of degron read counts” value (compound: thalidomide) was 3.27.

In the case of FRCPVCGAHFTQKGNLLRHIKL [46F_47R_49P_50V_52G_53A_54H_55F_67L_, Q9UKT9], the “log2 fold change of degron read counts” value [1] is reported as -0.862, the “log2 fold change of degron read counts” value [2] is reported as -0.227 and the “log2 fold change of degron read counts” value [3] is reported as 0.973. The “log2 fold change of degron read counts” value (compound: thalidomide) was 0.478.

In the case of LACEICGFLCTQKGNLLRHIKL [46L_47A_49E_50I_52G_53F_54L_55C_67L_, Q9UKT9], the “log2 fold change of degron read counts” value [1] is reported as 0.343, the “log2 fold change of degron read counts” value [2] is reported as -0.688 and the “log2 fold change of degron read counts” value [3] is reported as -1.12. The “log2 fold change of degron read counts” value (compound: thalidomide) was -0.901.

In the case of FGCDICGAFFTQKGNLLRHIKL [46F_47G_49D_50I_52G_53A_54F_55F_67L_, Q9UKT9], the “log2 fold change of degron read counts” value [1] is reported as 0.984, the “log2 fold change of degron read counts” value [2] is reported as -0.922 and the “log2 fold change of degron read counts” value [3] is reported as 1.74. For the same sequence, the “log2 fold change of degron read counts” value (compound: thalidomide) was -1.18.

With FECPICGHKFTQKGNLLRHIKL [46F_47E_49P_50I_52G_53H_54K_55F_67L_, Q9UKT9] the “log2 fold change of degron read counts” value [1] was -3.48, the “log2 fold change of degron read counts” value [2] was -2.51 and the “log2 fold change of degron read counts” value [3] was -2.67. The “log2 fold change of degron read counts” value (compound: thalidomide) was -1.19.

FDCEICGRLFTQKGNLLRHIKL [46F_47D_49E_50I_52G_53R_54L_55F_67L_, Q9UKT9] was tested, and the “log2 fold change of degron read counts” value [1] was -2.24, the “log2 fold change of degron read counts” value [2] was -1.71 and the “log2 fold change of degron read counts” value [3] was -0.0163. The “log2 fold change of degron read counts” value (compound: thalidomide) was -0.815.

FWCDICGATFTQKGNLLRHIKL [46F_47W_49D_50I_52G_53A_54T_55F_67L_, Q9UKT9] was tested, and the “log2 fold change of degron read counts” value [1] was 2.74, the “log2 fold change of degron read counts” value [2] was 3.05 and the “log2 fold change of degron read counts” value [3] was 0.604. For the same sequence, the “log2 fold change of degron read counts” value (compound: thalidomide) was -1.08.

In the case of FGCEICGREFTQKGNLLRHIKL [46F_47G_49E_50I_52G_53R_54E_55F_67L_, Q9UKT9], the “log2 fold change of degron read counts” value [1] is reported as -2.14, the “log2 fold change of degron read counts” value [2] is reported as -2.75 and the “log2 fold change of degron read counts” value [3] is reported as -2.14. For the same sequence, the “log2 fold change of degron read counts” value (compound: thalidomide) was -2.84.

FACEICGAFFTQKGNLLRHIKL [46F_47A_49E_50I_52G_53A_54F_55F_67L_, Q9UKT9] was tested, and the “log2 fold change of degron read counts” value [1] was 2.61, the “log2 fold change of degron read counts” value [2] was 0.556 and the “log2 fold change of degron read counts” value [3] was -0.131. For the same sequence, the “log2 fold change of degron read counts” value (compound: thalidomide) was -0.84.

With FECEICGARFTQKGNLLRHIKL [46F_47E_49E_50I_52G_53A_54R_55F_67L_, Q9UKT9] the “log2 fold change of degron read counts” value [1] was 1.13, the “log2 fold change of degron read counts” value [2] was -0.528 and the “log2 fold change of degron read counts” value [3] was 1.59. For the same sequence, the “log2 fold change of degron read counts” value (compound: thalidomide) was 3.55.

For FFCEICGARFTQKGNLLRHIKL [46F_47F_49E_50I_52G_53A_54R_55F_67L_, Q9UKT9], the “log2 fold change of degron read counts” value [1] was 3.53, the “log2 fold change of degron read counts” value [2] was 3.66 and the “log2 fold change of degron read counts” value [3] was 1.66. For the same sequence, the “log2 fold change of degron read counts” value (compound: thalidomide) was 1.89.

For FWCEICGARFTQKGNLLRHIKL [46F_47W_49E_50I_52G_53A_54R_55F_67L_, Q9UKT9], the “log2 fold change of degron read counts” value [1] was 3.43, the “log2 fold change of degron read counts” value [2] was 3.51 and the “log2 fold change of degron read counts” value [3] was 1.48. For the same sequence, the “log2 fold change of degron read counts” value (compound: thalidomide) was 1.46.

In the case of FECEICGALFTQKGNLLRHIKL [46F_47E_49E_50I_52G_53A_54L_55F_67L_, Q9UKT9], the “log2 fold change of degron read counts” value [1] is reported as -2.06, the “log2 fold change of degron read counts” value [2] is reported as -1.77 and the “log2 fold change of degron read counts” value [3] is reported as 0.784. The “log2 fold change of degron read counts” value (compound: thalidomide) was 1.34.

For FTCEICGARFTQKGNLLRHIKL [46F_47T_49E_50I_52G_53A_54R_55F_67L_, Q9UKT9], the “log2 fold change of degron read counts” value [1] was 1.84, the “log2 fold change of degron read counts” value [2] was 3.12 and the “log2 fold change of degron read counts” value [3] was 1.85. For the same sequence, the “log2 fold change of degron read counts” value (compound: thalidomide) was 3.23.

FYCEICGAFFTQKGNLLRHIKL [46F_47Y_49E_50I_52G_53A_54F_55F_67L_, Q9UKT9] was tested, and the “log2 fold change of degron read counts” value [1] was 3.38, the “log2 fold change of degron read counts” value [2] was 3.27 and the “log2 fold change of degron read counts” value [3] was 2.4. For the same sequence, the “log2 fold change of degron read counts” value (compound: thalidomide) was -0.228.

In the case of FCCEICGAFFTQKGNLLRHIKL [46F_47C_49E_50I_52G_53A_54F_55F_67L_, Q9UKT9], the “log2 fold change of degron read counts” value [1] is reported as 0.678, the “log2 fold change of degron read counts” value [2] is reported as -0.0744 and the “log2 fold change of degron read counts” value [3] is reported as 1.4. The “log2 fold change of degron read counts” value (compound: thalidomide) was -0.2.

In the case of FWCEICGALFTQKGNLLRHIKL [46F_47W_49E_50I_52G_53A_54L_55F_67L_, Q9UKT9], the “log2 fold change of degron read counts” value [1] is reported as 2.93, the “log2 fold change of degron read counts” value [2] is reported as 2.99 and the “log2 fold change of degron read counts” value [3] is reported as 2.06. The “log2 fold change of degron read counts” value (compound: thalidomide) was -0.0847.

With FHCPICGHSFTQKGNLLRHIKL [46F_47H_49P_50I_52G_53H_54S_55F_67L_, Q9UKT9] the “log2 fold change of degron read counts” value [1] was -2.13, the “log2 fold change of degron read counts” value [2] was -1.94 and the “log2 fold change of degron read counts” value [3] was -1.36. For the same sequence, the “log2 fold change of degron read counts” value (compound: thalidomide) was -2.32.

FDCNQCGRHFTQKGNLLRHIKL [46F_47D_49N_50Q_52G_53R_54H_55F_67L_, Q9UKT9] was tested, and the “log2 fold change of degron read counts” value [1] was -2.61, the “log2 fold change of degron read counts” value [2] was -2.91 and the “log2 fold change of degron read counts” value [3] was -2.55. For the same sequence, the “log2 fold change of degron read counts” value (compound: thalidomide) was -2.64.
